MITF primary: MITF inhibitors, primary screen, biochemical, AlphaScreen, human | AlphaScreen MITF homodimerization, bead proximity signal | 0.91% of 650,000 active | AID 1259374, 2018 | Microphthalmia-associated transcription factor (Homo sapiens), O75030 | inhibition, % at 2.6 µM; in the data active = inhibition above about 50%;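 note: 0% = vehicle wells with protein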
FBW7 act: FBW7 E3 ligase activators, primary screen, biochemical, AlphaScreen, human | AlphaScreen FBW7–phospho-cyclin E peptide binding, activator screen | normalized activity (activation), % at 26.1 µM | 0.13% of 650,000 active; in the data active = normalized activity above about 1.9%;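 note: purified mutant Fbw7 with reduced substrate affinity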
Target sequence (Q969H0 whole entry, looked up): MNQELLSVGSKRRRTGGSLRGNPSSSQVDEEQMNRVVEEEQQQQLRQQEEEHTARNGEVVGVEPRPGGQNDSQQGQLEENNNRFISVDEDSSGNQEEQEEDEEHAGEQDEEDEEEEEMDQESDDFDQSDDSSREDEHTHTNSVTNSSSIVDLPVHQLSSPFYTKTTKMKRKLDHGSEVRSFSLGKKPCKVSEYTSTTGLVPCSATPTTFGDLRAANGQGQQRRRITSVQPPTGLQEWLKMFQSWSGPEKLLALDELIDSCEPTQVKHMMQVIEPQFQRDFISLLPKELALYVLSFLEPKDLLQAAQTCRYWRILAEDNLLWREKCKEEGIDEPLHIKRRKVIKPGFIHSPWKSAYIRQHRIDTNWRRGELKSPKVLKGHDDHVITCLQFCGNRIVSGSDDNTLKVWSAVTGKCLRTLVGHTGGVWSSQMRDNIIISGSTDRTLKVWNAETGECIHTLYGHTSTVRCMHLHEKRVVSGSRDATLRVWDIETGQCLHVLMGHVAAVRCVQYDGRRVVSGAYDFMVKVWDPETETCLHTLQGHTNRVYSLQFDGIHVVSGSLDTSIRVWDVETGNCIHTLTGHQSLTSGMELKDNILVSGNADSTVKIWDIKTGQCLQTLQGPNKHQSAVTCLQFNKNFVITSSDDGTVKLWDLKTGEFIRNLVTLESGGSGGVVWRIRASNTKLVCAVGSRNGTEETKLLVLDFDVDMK
GPR151 ag: activators of human GPR151, primary screen, cell-based, PathHunter beta-arrestin, luminescence; G-protein coupled receptor 151 (Homo sapiens), Q8TDV0; PathHunter beta-arrestin GPR151 cells; activation, % at 11.2 µM; AID 1508602, 2020; 1% of 650,000 active; in the data active = activation above about 4.9%;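 note: 0% = median of compound wells and 100% = cells with positive control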
TEAD-YAP block: TEAD-YAP interaction inhibition, primary screen, TEAD-YAP interaction inhibitor project, luminescence, HEK-TIYL cells. 1.4% of 640,000 active. TEAD-Gal4/YAP UAS-luciferase luminescence. AID 1259422, 2018. inhibition, % at 9.12 µM; in the data active = inhibition above about 32%;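 note: 0% = median of test compound wells and 100% = reference inhibitor wells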
Numbers without * were called inactive. Hits are enriched below; roughly 3.5% of the tested compounds scored in any of these assays.

SMILES	MITF primary	FBW7 act	GPR151 ag	TEAD-YAP block
CCCN1C(=O)C(O)(c2c[nH]c3ccccc23)c2cc(Cl)ccc21 (stereo not drawn)	-4.7	0.0	1.1	6.9
O=C1CC(c2ccc3c(c2)OCO3)c2ccc3ccccc3c2N1 (stereo not drawn)	11.8	-0.2	1.9	11.7
Cc1cc(C)nc(Oc2ccc(N)cc2)n1	16.5	1.9*	0.1	52.4*
CCOC(=O)c1c(C)[nH]c(C(=O)C(C)Nc2ccc(OC)c(OC)c2)c1C (stereo not drawn)	42.0	-0.1	-2.4	43.4*
COc1ccccc1C(=O)Nc1ccc2nc(SCC(C)=O)sc2c1	5.6	0.0	0.9	-43.0
COCCCNC(=O)c1nn(-c2cc(OC)cc(OC)c2)c(=O)c2ccccc12	-4.2	-0.1	2.7	2.8
CCCCN1C(=S)SC(C)(C)C1n1oc(=O)n(-c2ccccc2)c1=O (stereo not drawn)	1.4	0.0	2.8	6.1
COC(=O)c1c(N)sc(C(=O)NCCc2ccccc2)c1C	8.0	0.6	-5.1	72.5*
COCCNCCCCOc1cc(C)ccc1C(C)(C)C	39.4	0.0	-1.1	-4.0
Cc1cc(/C=c2\sc3nc4ccccc4n3c2=O)c(C)n1C1CCCC1	0.0	0.0	0.7	70.4*
Nc1oncc1-c1ccc(NC(=O)C2COc3ccc(F)cc3C2)cc1 (stereo not drawn)	21.3	0.0	-0.6	49.6*
O=C(c1cnn(-c2ccccc2)c1-n1cccc1)N1CCN(c2ccccn2)CC1	17.3	0.2	0.2	9.1
COc1ccccc1N=C1SCCN1C(=O)c1ccc([N+](=O)[O-])o1	3.2	2.2*	-1.0	4.3
c1ccc2c(c1)cnn2CCCNc1nncc(-c2ccc3c(c2)OCO3)n1	17.0	0.1	-1.3	28.4
COC(C(=O)Nc1ccccc1C(=O)O)c1ccccc1 (stereo not drawn)	11.7	0.0	-0.3	4.1
CCCC(=O)NC(c1ccc(OC)cc1)c1cc([N+](=O)[O-])c2cccnc2c1O (stereo not drawn)	20.9	-0.3	1.6	4.7
O=C1CCCN1c1ccc(S(=O)(=O)Nc2ccc(Cl)c(Cl)c2)cc1	-3.7	0.0	1.2	45.6*
COC(=O)CSC1=C(C#N)C(c2ccc(C)o2)CC(=O)N1 (stereo not drawn)	6.6	0.1	1.0	56.4*
CCCOC(=O)CSC1=C(C#N)C(c2ccc(O)cc2)CC(=O)N1 (stereo not drawn)	4.9	0.1	0.0	-1.3
Cc1ccsc1/C=C1\CCc2ccccc2C1=O	-3.2	-0.1	-10.7	68.3*
CC1CN(C(=O)N2CCC(C(=O)O)CC2)c2ccccc2S1 (stereo not drawn)	0.8	-0.2	-0.7	-13.1
O=[N+]([O-])c1cccc(C2Nc3ccc4ccccc4c3C3C=CCC32)c1 (stereo not drawn)	3.2	0.0	0.3	40.2*
CCCN1C(=O)C(=O)c2cc(C)ccc21	1.8	0.4	-0.2	-3.2
CCC1CCc2c(sc(NC(=O)C3C4C=CC(C4)C3C(=O)O)c2C(=O)OC)C1 (stereo not drawn)	11.0	-0.2	-1.0	56.5*
CCOC(=O)CSc1nc(C)c(C)c(C)c1C#N	-1.7	0.2	-1.2	-2.1
SMILES	MITF primary	FBW7 act	GPR151 ag	TEAD-YAP block
CN(c1ncnc2c1cnn2-c1ccccc1)C1CCCCC1	-2.0	0.1	0.8	93.2*
CCOC(=O)Cn1c(=O)oc2cc(S(=O)(=O)Nc3ccc(OC)c(OC)c3)ccc21	8.0	0.0	2.1	11.9
O=C(C1CC(Cc2ccc(F)cc2)=NO1)N1CCN(c2ccc(Cl)cc2)CC1 (stereo not drawn)	2.6	-0.1	-0.7	-14.6
COc1ccc(/C=N/Nc2ccc3ccccc3n2)cc1	-4.6	-0.1	-0.6	-38.8
O=[N+]([O-])c1ccc(S(=O)(=O)Nc2ccc(NS(=O)(=O)c3ccccc3)cc2Cl)cc1	-5.9	-0.1	-0.5	4.2
CC(C)NC(=O)C1CCN(C2CCN(Cc3cccn3-c3ncccn3)CC2)CC1	-11.3	-0.1	0.2	-7.6
O=C(Nc1nc([N+](=O)[O-])cs1)c1ccc(Cl)cc1Cl	6.5	-0.3	-8.8	88.5*
CC1CCN(C(=O)c2ccc3nc(N4C(=O)CCC4=O)sc3c2)CC1	16.9	1.9*	-0.1	-9.6
Cc1ncn(-c2ccc(Nc3nccc(-c4ccc(S(C)(=O)=O)c(N5CCCC(O)C5)c4)n3)cc2)n1 (stereo not drawn)	5.9	0.0	0.4	2.2
O=c1c(-c2cnn(-c3ccccc3)c2)coc2cc(O)ccc12	-21.7	0.1	-2.1	33.0*
O=C(N/N=C/c1ccc(O)c2ncccc12)c1cccc(Br)c1	103.3*	-0.3	-0.3	37.9*
C/C(=N\NC(=O)C(F)(F)F)c1ccc(Cl)cc1Cl	-1.5	-0.3	0.0	-1.0
CN1CCN(c2ccc(-c3ccc(C(=O)NC4CC4)s3)cc2)CC1	1.4	0.1	-1.5	52.0*
Cc1cc(C)n2ncc(C(=O)Nc3ccc(Cl)cc3Cl)c2n1	-15.4	-0.1	1.1	-5.4
CCCN(c1cccc(C(F)(F)F)c1)S(=O)(=O)c1cc(Br)cnc1N	-9.8	0.0	-0.7	1.9
COc1ccc(C(=O)Nc2cnc(NC(=O)c3cccs3)cc2C)cc1	-7.5	-0.1	-1.6	36.7*
Cc1ccc(/C=N/NC(=O)C2COc3ccccc3O2)c(O)c1 (stereo not drawn)	-18.8	-0.1	-0.9	53.2*
CCc1ccc(N2C(=O)C(Cl)=C(Nc3cccc(OC)c3)C2=O)cc1	12.8	-0.2	0.7	54.4*
O=C(NCCO)Nc1ccc2nc(-c3ccco3)c(-c3ccco3)nc2c1	88.6*	-1.3	0.0	8.0
CCC(C)NC(=O)c1cccnc1SCC(=O)Nc1ccc(OC)cc1OC (stereo not drawn)	-10.1	-0.1	0.3	-11.3
C#CCN(CC#C)c1ccc(Cl)cc1	-4.8	-0.1	0.4	0.7
CCC(=O)N(Cc1ccco1)Cc1cc2cc(C)ccc2n2nnnc12	-11.3	-0.1	-1.3	18.3
CC(C)N(C(=O)COc1ccccc1Cl)C(C)C	-4.4	-0.1	2.6	4.6
c1ccc(-c2cnc3c(Nc4ccc5[nH]ccc5c4)nccn23)cc1	-4.6	-0.1	-2.4	0.1
OCCN1CCN(CCCN2c3ccccc3Sc3ccc(Cl)cc32)CC1	18.2	-0.2	4.4	2.9
COc1ccc2ccccc2c1/C=C1\SC(=Nc2ccc(C)cc2)NC1=O	-2.9	0.0	-1.1	53.2*
O=C(Nc1nc2ccc(C(=O)N3CCOCC3)cc2s1)c1cccs1	14.9	0.2	-9.5	41.8*
Cc1ccc2nc(=S)nc(-c3ccccc3)n2c1	-5.7	-0.1	0.7	69.6*

Screening results from PubChem.
